Screening results: PubChem BioAssay, several laboratories
Mdm2 MdmX PPI: inhibitors of human Mdm2-MdmX association, primary screen, cell-based, luminescence, split luciferase, SaOS-2, uHTS; Protein Mdm4 (Homo sapiens) + E3 ubiquitin-protein ligase Mdm2 (Homo sapiens), …; SaOS-2 split-luciferase Mdm2/MdmX complementation; inhibition, % at 8 µM; hit rate 3% among 330,000; AID 485346, 2010;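 active = inhibition of at least 50% at 8 µM in the primary screen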
CSC inhib: cancer stem cell viability inhibitors, primary screen, luminescence | hit rate 1.1% among 300,000 | inhibition, % at 7.5 µM | cancer stem cell-like cells viability; in the data active = inhibition above about 75%; tested in HMLE shEcad cells
Calb FLC: C. albicans growth inhibition with fluconazole, primary screen, CaCi-2 strain, Alamar Blue fluorescence | C. albicans CaCi-2 (fluconazole-resistant clinical isolate) + fluconazole, 48 h | growth inhibition, % (no concentration beside the values) | hit rate 0.57% among 300,000 | AID 1979, 2009;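 active = growth inhibition above about 58% in most replicates, limit read from the data, passing the limit was not always enough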;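 note: all wells also contain fluconazole at 8 µg/ml as a sub-toxic cotreatment; 0% = median of DMSO wells and 100% = median of geldanamycin control wells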
PP1 counter: PP1-alpha phosphatase inhibitors, primary screen, counter-screen for PP5 inhibitor project, biochemical, fluorescence, OMFP substrate, single point | Serine/threonine-protein phosphatase PP1-alpha catalytic subunit (Homo sapiens), P62136 | purified PP1alpha | inhibition, % at 6.7 µM | hit rate 0.9% among 320,000 | AID 2235, 2010;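 active = inhibition above the mean inhibition of all tested compounds plus 3 SD, computed separately for each screening campaign, cut at about 15% in these data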
Beta apoptosis: inhibitors of cytokine-induced beta cell apoptosis, primary screen, luminescence. INS-1E cytokine-induced death, ATP luminescence, 48 h; percent of positive-control rescue, neutral wells zero. protection from apoptosis, % (no concentration beside the values). hit rate 0.8% among 300,000. AID 435005, 2010;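 active = Every replicate reaches about 75%, or at least half do and their mean reaches it too, limit read from the data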;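 note: 0% = cytokine-treated negative control wells and 100% = positive control rescue; higher means more ATP so stronger rescue from cytokine killing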
PP5 inh: PP5 phosphatase inhibitors, primary screen, biochemical, fluorescence; hit rate 0.18% among 320,000; Serine/threonine-protein phosphatase 5 (Homo sapiens), P53041; purified PP5c, OMFP substrate fluorescence; inhibition, % at 6.7 µM;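 active = inhibition above the campaign's mean inhibition across all tested compounds plus 3 SD, cut at about 9.5% in these data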;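 note: 0% = DMSO only and 100% = 100 µM cantharidin control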
PP1 inh confirm: PP1 phosphatase inhibitors, confirmation, biochemical, fluorescence, OMFP substrate, triplicate; shares compounds with PP1 counter; purified PP1alpha; inhibition, % at 6.7 µM; hit rate 52% among 1,900;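 active = mean PP1 inhibition above a set limit taken from the earlier primary screen, cut at about 15% in these data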
PP5 counter: PP5 phosphatase inhibition by PP1 hits, confirmation, counter-screen for PP1 inhibitor project, biochemical, fluorescence, triplicate; shares compounds with PP1 counter; purified PP5c, OMFP fluorescence; inhibition, % at 6.7 µM; hit rate 4% among 1,900;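 active = mean PP5 inhibition over triplicate wells above about 9.5% taken from the earlier PP1 screen, limit read from the data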
Numbers without * were called inactive; · = not tested or not shown. An excerpt weighted towards active compounds, which were near 4.9% of everything screened.

SMILES	Mdm2 MdmX PPI	CSC inhib	Calb FLC	PP1 counter	Beta apoptosis	PP5 inh	PP1 inh confirm	PP5 counter
CSCCC(NC(=O)COc1ccccc1)C(=O)OCC(=O)c1ccccc1 (configuration not stated)	-2.7	-1.5	9.0	60.5*	-4.7	-0.3	-2.4	-3.4
CC(C)C(CCNCc1ccccn1)c1ccc(Cl)cc1 (configuration not stated)	18.4	-2.1	2.3	-3.4	2.6	2.5	·	·
Clc1cccc(Nc2nc(-c3cccnc3)cs2)c1	-107.6	17.3	27.8	3.9	2.6	2.9	·	·
Oc1cccc2ccc(/C=C/c3ccccc3Cl)nc12	-46.7	61.5	0.7	19.4*	55.9	1.0	11.1	-0.5
COC(=O)c1cn(NC(=O)c2ccccc2[N+](=O)[O-])c(=O)c2ccccc12	17.8	·	7.9	-5.8	-4.5	1.0	·	·
CC1CC(=O)Nc2ccccc2N1C(=O)CSc1ncnc2sccc12 (configuration not stated)	14.6	-21.2	·	-0.8	0.3	-0.5	·	·
O=C(NCC(=O)N(c1ccccc1)C(C(=O)NC1CCCCC1)c1cccnc1)c1ccco1 (configuration not stated)	-15.5	8.9	2.8	-2.4	-3.8	0.5	·	·
CC1CCc2c(sc(NC(=O)C(=O)NCc3ccco3)c2C#N)C1 (configuration not stated)	22.6	3.4	-1.1	20.0*	3.9	1.8	20.9*	-3.0
CN(CCc1ccccn1)C(=O)CCC1CCCN(C(=O)c2ccsc2)C1 (configuration not stated)	-11.0	·	-19.1	-5.8	-5.3	3.1	·	·
O=C1CC(N2C(=O)/C(=C/C=C/c3ccccc3)SC2=S)C(=O)N1c1ccccc1 (configuration not stated)	-17.8	22.9	5.5	24.0*	4.4	-7.4	7.9	-2.1
CCc1noc(C)c1C(=O)Nc1ccc(S(=O)(=O)N2CCC(C)CC2)cc1	20.1	-5.6	·	-8.4	5.3	0.8	·	·
COc1ccc(CC(=O)Nc2c3c(nn2-c2ccccc2C)CS(=O)C3)cc1 (configuration not stated)	21.1	·	-10.4	21.9*	-6.4	-0.1	0.5	-1.1
N#C/C(=C/c1ccc(Sc2nc3ccccc3[nH]2)o1)c1ccccc1F	12.8	·	17.0	36.8*	1.4	6.7	3.5	-0.2
COc1cccc(CNC(=O)c2ccccc2SCC(=O)N2CCCC2)c1	-1.5	5.1	-0.3	26.0*	-1.1	-0.3	-5.4	-5.9
